# Screening data as filed in PubChem.
# Compounds with a hit are over-represented: about 4.2% of the library has one in this group of screens.
# D1 PAM = Potentiators of Human D1 Dopamine Receptor: qHTS. D(1A) dopamine receptor (Homo sapiens), P21728. HEK293 TREx D1 cells, calcium flux, dopamine EC20 potentiation. potentiation, % at 10 µM. hit rate 0.036% among 360,000. AID 504651, 2011; in the data active = potentiation above about 30%; note: 0% is about no effect
# D1 agonist = Allosteric Agonists of the Human D1 Dopamine Receptor: qHTS | D(1A) dopamine receptor (Homo sapiens), P21728 | HEK293 T-REx D1 cells, calcium flux, agonist mode | activation, % at 2 µM | hit rate 1% among 360,000; in the data active = activation above about 30%; note: 0% is about no effect
#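 Tetracycline-induced HEK293 TREx D1 cells, force-coupled to calcium signalling, were dye-loaded with a no-wash calcium kit. Compound was pin-added after a 10 s baseline. Fluorescence was read kinetically at 1 cycle/s for 180 s, with calcium rises flagged as agonism.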
# TRPV1 potentiator = HTS Assay for Compounds that Act as Potentiators of the Vanilloid Receptor 1; hit rate 0.02% among 320,000; Transient receptor potential cation channel subfamily V member 1 (Homo sapiens), Q8NER1; TRPV1-expressing cells, Fluo-8 calcium influx, capsaicin EC20 potentiation; AID 540277, 2011; potentiation, % at 8.33 µM; in the data active = potentiation above about 80%; inconclusive = between about 30% and that limit; note: 0% is about no effect
# Target sequence (Q8NER1 whole entry, looked up): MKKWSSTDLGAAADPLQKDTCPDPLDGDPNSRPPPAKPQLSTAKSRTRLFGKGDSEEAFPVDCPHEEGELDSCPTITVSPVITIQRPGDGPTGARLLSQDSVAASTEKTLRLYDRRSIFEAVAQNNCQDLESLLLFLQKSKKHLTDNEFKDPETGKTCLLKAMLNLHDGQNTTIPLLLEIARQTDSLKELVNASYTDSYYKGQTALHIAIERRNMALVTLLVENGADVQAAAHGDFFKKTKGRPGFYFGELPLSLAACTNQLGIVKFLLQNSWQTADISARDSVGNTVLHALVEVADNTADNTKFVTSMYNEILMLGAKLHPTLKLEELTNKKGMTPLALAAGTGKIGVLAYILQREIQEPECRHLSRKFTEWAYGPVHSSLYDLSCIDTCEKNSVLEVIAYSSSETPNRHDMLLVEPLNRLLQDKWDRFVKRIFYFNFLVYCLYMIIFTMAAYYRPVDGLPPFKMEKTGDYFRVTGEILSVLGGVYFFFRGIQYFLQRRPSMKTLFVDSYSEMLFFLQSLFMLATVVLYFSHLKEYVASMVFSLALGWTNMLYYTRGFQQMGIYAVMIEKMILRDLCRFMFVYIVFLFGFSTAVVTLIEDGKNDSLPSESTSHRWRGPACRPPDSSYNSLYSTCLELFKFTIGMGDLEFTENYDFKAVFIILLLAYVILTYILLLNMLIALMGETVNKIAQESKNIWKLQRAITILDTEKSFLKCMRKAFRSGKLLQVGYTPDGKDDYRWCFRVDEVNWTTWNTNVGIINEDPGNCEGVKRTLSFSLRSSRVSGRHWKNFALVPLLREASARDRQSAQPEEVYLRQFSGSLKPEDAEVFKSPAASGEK
#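 Fluo-8 calcium influx in TRPV1-expressing cells, kinetic read (ex 480/em 520 nm). Compound added and read 3 min for agonist activity, followed by capsaicin at EC20 final and 2 min further read for enhancement.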
# D1 antag = Antagonist of Human D 1 Dopamine Receptor: qHTS; D(1A) dopamine receptor (Homo sapiens), P21728; HEK293 TREx D1 cells, calcium flux, dopamine EC80; hits give low values; activity change, negative = inhibition, % at 10 µM; hit rate 3.2% among 360,000; in the data active = activity change below about -30%; note: % is set by controls: 0 for no effect and ±100 for the full control effect
#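 Allosteric or orthosteric antagonism assessed as attenuation of the calcium response to EC80 dopamine, added 180 s after compound, in induced HEK293 Trex D1 cells loaded with no-wash calcium dye.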
# TRPV1 agonist = HTS Assay for Compounds that Act as Agonists of the Vanilloid Receptor 1; TRPV1-expressing cells, Fluo-8 calcium influx, agonist mode; activation, % at 8.33 µM; hit rate 0.19% among 320,000; AID 540275, 2011; in the data active = activation above about 80%; inconclusive = between about 30% and that limit; note: 0% is about no effect
#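 Cells expressing TRPV1 were dye-loaded with Fluo-8 and read kinetically: 10 s baseline, 3 min after compound (agonist portion), then 2 min after EC20 capsaicin (allosteric enhancer portion). Calcium-bound dye fluorescence at 480/520 nm.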
# The depositor's hits bear a star; ? = inconclusive; · = no result given; ! = a repeat was not active.
SMILES,D1 PAM,D1 agonist,TRPV1 potentiator,D1 antag,TRPV1 agonist
O=C(CNc1cccc(S(=O)(=O)N2CCCCCC2)c1)Nc1cccc([N+](=O)[O-])c1,-10.8,8.2,0.3,-32.3*,10.3
C(=N\NC1=Nc2cccc3cccc1c23)/c1ccccc1,1.8,14.9,2.3,20.7,?
CC(C)(C)C(=O)N1CCN(c2nc3ccc(Br)cc3s2)CC1,-1.6,8.7,7.9,-24.2,?
COc1ccccc1NC(=O)c1sc2nc3c(cc2c1N)CN(Cc1ccccc1)CC3,0.2,0.0,·,-9.6,·
CN(C)CCNC(=O)c1sc2nc(-c3ccccc3)cc(C(F)(F)F)c2c1N,-4.3,36.7*,-0.4,3.5,6.6
CCOC(=O)[C@H]1[C@H]2COc3ccc(OC)cc3[C@@H]2N2C(=O)c3ccccc3NC(=O)[C@@]12C,-3.6,0.2,-7.3,3.6,100.0*
CCn1cc(C(=O)NCc2ccccc2Cl)c(=O)c2cc(S(=O)(=O)N3CCc4ccccc4C3)ccc21,1.1,0.6,·,8.7,·
COc1ccccc1N1CCN(C(=O)c2c(C)oc3ncn(C)c(=O)c23)CC1,-6.4,1.2,·,-35.3*,·
Cc1ccc(-c2nc3ccccn3c2NCc2ccc3c(c2)OCO3)cc1,-14.0,3.6,19.2,-19.7,2.2
COCCn1c(SC(C)C(=O)NCC2CCCO2)nc2scc(-c3ccc(F)cc3)c2c1=O (stereo not given),-8.9,1.1,-14.7,-42.2*,18.9
COc1ccc(-n2c(O)c(C=Nc3ccccc3)c3ccccc3c2=O)cc1,-5.6,3.2,0.6,11.6,3.0
CC(C)n1c(N2CCN(C(=O)Nc3ccc(Cl)cc3)CC2)nc2ccccc21,-5.2,1.1,-15.2,-2.6,82.2*
Cc1ccc(-n2c(=O)c3ccc(C(=O)NCc4ccccc4Cl)cc3n(Cc3ccccc3F)c2=O)cc1,-1.0,-0.4,·,2.6,·
Cc1nc(-c2ccc(S(=O)(=O)NCc3ccc(F)cc3)cc2)co1,-1.7,1.1,·,-55.8*,·
CN(C)S(=O)(=O)c1cc(NC(=O)CN2CCN(c3ccccc3F)CC2)ccc1Cl,-12.1,4.0,-8.6,-32.4*,0.4
CCCCCCCC(=O)NNC(=O)Cc1ccccc1,-0.8,1.8,2.8,-54.1*,1.3
COc1ccc(CNc2ncc(-c3ccc(F)cc3)n2C)c2ccccc12,-10.8,12.2,1.7,-36.4*,0.7
CC(Oc1ccccc1)C(=O)Nc1ccc(C(=O)OCc2cc(=O)n3nc(C(C)C)sc3n2)cc1 (stereo not given),-0.9,3.8,·,-13.1,·
COc1ccccc1NC(=O)Nc1cc(NC(=O)Nc2ccccc2OC)c(C)nc1C,-7.7,1.5,-20.4,-92.9*,-5.4
CC(C)N(Cc1ccccc1)C(=S)NC1CCCCC1,-15.1,4.5,-3.4,-31.4*,10.3
O=C(NCc1ccccc1)NC12CC3CC(CC(C3)C1)C2,-3.3,0.2,-18.0,-3.2,22.3
CCCCNCC1CCCO1 (stereo not given),-6.3,3.7,-0.4,-90.5*,1.4
O=C(Nc1ccc(F)cc1F)c1cc2c(=O)n3ccccc3nc2s1,0.7,0.7,·,-7.0,·
COC(=O)c1[nH]c2cccc(OC)c2c1NC(=O)CCN1CCN(c2ccccc2OC)CC1,-10.8,0.2,9.5,-39.0*,0.3
COC(=O)c1ccc(NC(=O)c2cccc(N3C(=O)C4C5C=CC(C6CC56)C4C3=O)c2)cc1 (stereo not given),-0.5,7.0,-17.5,12.7,?
SMILES,D1 PAM,D1 agonist,TRPV1 potentiator,D1 antag,TRPV1 agonist
Cc1ccc(NC(=O)NC2CCN(S(=O)(=O)c3ccc(F)cc3)CC2)cc1,-7.4,2.7,2.3,-53.4*,-1.2
Cc1cc(Nc2cccc(C(F)(F)F)c2)nc2ccc(NC(=O)c3ccc(N(C)C)cc3)cc12,1.1,-1.6,·,16.2,·
CNC(=O)c1c(NC(=O)c2ccc(S(=O)(=O)N(C)c3ccccc3)cc2)sc2c1CCN(C(C)C)C2,-1.2,90.2*,-5.8,-11.8,13.4
Cc1nnc(SCc2ccccc2Cl)c2cc3sccc3n12,0.2,2.9,·,9.2,·
COc1ccc(SCC(=O)Nc2ccc(N3CCN(C)CC3)c(F)c2)cc1,-24.5,4.0,-0.1,2.6,0.6
CCCNC(=O)c1ccccc1NC(=O)c1ccc(CSc2ccccc2)cc1,-8.0,39.5*,7.1,-45.5*,-1.8
Cc1ccc(/C=C/C(=O)Nc2nn[nH]n2)o1,-2.5,3.2,1.7,-1.2,2.1
COC(=O)c1ccccc1NC(=O)c1nc(S(=O)(=O)Cc2ccccc2)ncc1Cl,-1.5,1.7,-15.1,-19.1,-2.0
Cc1cc(/C=C2\SC(=S)NC2=O)c(C)n1C1CC1,-5.4,21.4,-5.4,-9.6,2.8
CCOc1ccc(CNC(=O)CCSCc2ccccc2F)cc1OC,-0.8,1.0,-9.5,-3.7,104.4*
COC(=O)c1c(NC(=O)c2ccc(S(=O)(=O)N3CCCC(C)C3)cc2)sc2c1CCN(C(C)C)C2 (stereo not given),-2.4,-1.2,·,-3.9,·
Cc1c(-c2ccc(O)cc2)nc2nc(-c3ccccc3)c(-c3ccccc3)nn12,-9.6,85.6*,15.6,6.0,4.2
CCCNC(=S)N1CCC(C(=O)c2ccc3c(c2)OCCO3)CC1,-8.8,15.1,-15.6,-34.2*,16.8
O=C(NCc1n[nH]c(=S)n1Cc1ccccc1)c1ccc(Cl)cc1Cl,-0.3,4.5,-5.9,-31.4*,8.8
COc1ccc(CNC(=O)CN(C)Cc2ccccc2F)cc1OC,0.2,1.5,-32.0,-35.5*,?
CCOC(=O)C(CCCOc1cccc(OC)c1)C(=O)OCC,-0.2,9.9,-9.8,-34.3*,23.0
C=Cc1ccc(Cn2c(=O)n(-c3cccc(C)c3)c(=O)c3c2c2cc(C)ccc2n3C)cc1,-0.1,3.1,·,-2.2,·
CCc1ccc(S(=O)(=O)c2nnn3c2nc(N2CCCC2)c2sccc23)cc1,-2.3,2.5,·,0.4,·
Cc1ccc2nc(N3CCC(C(=O)N4CCN(c5cccc(Cl)c5)CC4)CC3)[nH]c2c1,-2.1,43.4*,·,-11.2,·
CCOc1ccccc1NC(=O)Cn1c(=O)n(C(C)C)c(=O)c2oc3ccccc3c21,-1.2,4.5,·,3.3,·
CC(C)Cc1csc(NC(=O)c2ccccc2Cl)c1C(=O)O,2.4,2.1,-8.1,5.8,2.9
Cc1cc(C)n(-c2ccc(C(=O)OC(C)C(=O)Nc3ccc(C(N)=O)cc3)cc2)n1 (stereo not given),-4.4,4.2,-5.1,-31.0*,?
COc1ccccc1CNC(=O)c1oc2ccc(S(=O)(=O)N3CCCCC3)cc2c1C,-0.3,-0.9,·,9.7,·
Cc1cccc(NS(=O)(=O)c2ccc3oc(=O)c4ncn(C)c4c3c2)c1C,-0.1,0.1,·,3.8,·
Cc1ccc(S(=O)(=O)NC(=O)NCCCN2CCOCC2)cc1,-9.9,2.5,-3.0,-56.4*,0.5
